TGFb SMAD3 inh: qHTS for Inhibitors of TGF-b | HepG2 CAGA-GFP TGF-b/SMAD3 reporter, GFP fluorescence, 18 h; TGF-beta stimulated, 500 pg/mL final | Potency, µM (top dose mostly 46.1 µM), hits mostly inhibitors | 410,000 compounds, 1.2% hits; note: nearly all actives have a fitted effect of over 65% in size
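Cell-based qHTS in HEPG2 carrying a CAGA-GFP Smad reporter; compounds added before 500 pg/mL final TGF-beta, 18 h incubation at 37 degrees C, GFP fluorescence quantified per cell by imaging cytometry.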
ATXN2 expr inh: Primary qHTS for Inhibitors of ATXN expression; 360,000 compounds, 0.72% hits; Potency, µM (titrated, usually from 57 µM), actives largely listed as inhibitors; AID 1745845, 2022; HEK-293 ATXN2-luciferase reporter, luminescence, 24 h; note: nearly all actives have a fitted effect of over 55% in size
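ATXN2-luciferase reporter cells (luciferase flanked by upstream and downstream ATXN2 gene portions) were treated 24 h at 37 °C with compounds at up to 57 uM. SteadyGlo luminescence gave expression; GF-AFC fluorescence gave viability.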
A549 tox: Nrf2 qHTS screen for inhibitors: counterscreen for cytotoxicity | A549 ARE-Fluc cells, CellTiter-Fluor viability, 18-24 h | Potency, µM (series often up to 46 µM), actives largely listed as inhibitors | 390,000 compounds, 0.16% hits | AID 504648, 2011
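Cytotoxicity counterscreen: CellTiter-Fluor fluorescence was measured in A549 ARE_Fluc cells after 18-24 h of compound exposure in a concentration series. The subsequent BugLite luminescent read reports ARE-luciferase activity.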
HepG2 tox: qHTS for Inhibitors of TGF-b: Cytotox Counterscreen. Potency, µM (highest dose often 46.1 µM), hits mostly cytotoxic. HepG2 CAGA-GFP viability, ATP luminescence, 18 h. 410,000 compounds, 0.76% hits
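HepG2 CAGA-GFP cells (1000/well, DMEM with 1% FBS) received compound, then TGF-beta at 500 pg/mL final, and were incubated 18 hours at 37 degrees C. Viability was read by CellTiter-Glo luminescence. Media-only wells were set as complete cell-killing and DMSO as no toxicity.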
ATXN viability: Viability Counterscreen for Primary qHTS for Inhibitors of ATXN expression | 400,000 compounds, 0.49% hits | AID 651635, 2014 | S2 cells (HEK-293 line with an ATXN2-luciferase reporter) viability, CellTiter-Fluor protease fluorescence, 24 h | Potency, µM (doses to about 56.7 µM), actives largely listed as cytotoxic; note: nearly all actives have a fitted effect of over 40% in size
Nrf2 inh: Nrf2 qHTS screen for inhibitors. A549 ARE-Fluc reporter, luciferase luminescence, 18-24 h. Potency, µM (top dose mostly 46 µM), hits mostly inhibitors. 360,000 compounds, 2.1% hits. AID 504444, 2011; note: nearly all actives have a fitted effect of over 60% in size
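Concentration-response testing used A549 ARE_Fluc cells at 5000 cells/well. Following an 18-24 h compound incubation, viability was read by fluorescence (Ex 405/Em 525) and luciferase output by luminescence.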
Each line names hits and unclear results; the compound was inactive in the other large screens. In the library only some 3.8% were active in any assay of this set; here they are far more common. Calls come from the whole dose curve; as a rule, active = well fitted curve in the direction sought with a large enough effect; inconclusive = small, poorly fitted or top-dose-only effect, or another doubt; inactive = no such curve, though single readings can be large; an effect the other way counts as inactive or inconclusive.

O=C(c1cc(C2CCCCN2S(=O)(=O)Cc2ccccc2)on1)N1CCOCC1 (centres undefined)	none (no result: A549 tox, Nrf2 inh)
Cc1cccc(NC(=O)C2CCCN(S(=O)(=O)c3ccc4c(c3)oc(=O)n4C)C2)c1C (centres undefined)	none
COc1ccc(-c2onc(C)c2C)cc1S(=O)(=O)NCC1CCN(Cc2cc(C)ccc2C)CC1	TGFb SMAD3 inh inconclusive, HepG2 tox 15.8µM (no result: ATXN2 expr inh, ATXN viability)
CC(=O)N1c2ccc(S(=O)(=O)N3CCCC(C(=O)N4CCC(C)CC4)C3)cc2CC1C (centres undefined)	Nrf2 inh 20.6µM
Cc1ccc(-n2c(=O)c3c4c(sc3n(CC(=O)Nc3ccccc3C)c2=O)CCCCC4)cc1C	none
COC(=O)N/N=C/c1ccc([N+](=O)[O-])s1	TGFb SMAD3 inh inconclusive, A549 tox 10.3µM, Nrf2 inh 6.51µM
O=C(Cn1cnnn1)Nc1cccc(S(=O)(=O)N2CCCCC2)c1	none
CN(CC(=O)Nc1ccc(F)cc1)c1ccc(S(=O)(=O)N2CCCCC2)cc1[N+](=O)[O-]	TGFb SMAD3 inh inconclusive, ATXN viability inconclusive, Nrf2 inh 13µM
CCc1ccc(-c2nnn(CCC(=O)OC)n2)cc1	ATXN2 expr inh inconclusive, Nrf2 inh 3.26µM
N#Cc1ccc(OCC(=O)OCC(=O)Nc2sccc2C(N)=O)cc1	none
Cc1ccc(C(=O)N2CCCC(C(=O)c3ccc(Cl)cc3C)C2)cn1 (centres undefined)	none
CCN1CCCC1CNC(=O)c1ccc2c(c1)NC(=O)/C(=C\c1ccc(C)cc1)S2 (centres undefined)	TGFb SMAD3 inh inconclusive, HepG2 tox 16µM (no result: ATXN2 expr inh, ATXN viability)
Cc1ccc(NC(=O)C2CSC3(C)CCC(=O)N23)cc1S(=O)(=O)N1CCCCCC1 (centres undefined)	TGFb SMAD3 inh inconclusive, ATXN2 expr inh inconclusive, ATXN viability inconclusive, Nrf2 inh 16µM
Cc1ccc(-n2c(SCC(=O)Nc3cccc(Cl)c3)nc3n[nH]c(C)c3c2=N)cc1	TGFb SMAD3 inh 1.78µM, HepG2 tox 12.6µM (no result: ATXN2 expr inh, ATXN viability, Nrf2 inh)
O=c1[nH]cc(C#Cc2ccccc2)c2ncncc12	Nrf2 inh inconclusive (no result: TGFb SMAD3 inh, ATXN2 expr inh, HepG2 tox, ATXN viability)
O=C(CSc1ncnc2c1oc1ccccc12)Nc1nc2ccccc2s1	TGFb SMAD3 inh inconclusive, ATXN2 expr inh inconclusive, A549 tox inconclusive, HepG2 tox 13µM, ATXN viability inconclusive, Nrf2 inh inconclusive
CCOc1ccc(OCCNC(=O)c2cc(C3CC3)nc3c2cnn3C(C)C)cc1	TGFb SMAD3 inh 13µM, Nrf2 inh inconclusive
O=S(=O)(c1cccs1)N1CCN(c2ccc(Cl)cc2)CC1	none
COc1ccc(/C=N/NC(N)=S)cc1OC(=O)c1cccc2ccccc12	none
Cc1cccc(-n2ncc3c2CCCC3NC(=O)C2CCOCC2)c1C (centres undefined)	Nrf2 inh inconclusive
O=S(=O)(Nc1ccc(Cc2ccncc2)cc1)c1ccc(Cl)s1	TGFb SMAD3 inh inconclusive, Nrf2 inh 18µM
COc1ccc(/C=N\NC(=O)COc2ccccc2)c(C(=O)O)c1OC	none
CC(C)(C)C1CCc2oc3ccc(NS(=O)(=O)c4ccc(C(=O)O)cc4)cc3c2C1 (centres undefined)	TGFb SMAD3 inh 22µM (no result: ATXN2 expr inh, ATXN viability)
CC(C)C1Cc2[nH]c(=O)c(C(=O)O)cc2CO1 (centres undefined)	none
CC(C)(C)c1ccc(C(=O)NCCCN2CCN(CCCNC(=O)c3ccc(C(C)(C)C)cc3)CC2)cc1	TGFb SMAD3 inh inconclusive, ATXN2 expr inh inconclusive, A549 tox inconclusive, ATXN viability 28µM, Nrf2 inh inconclusive
CCN(CC)c1ccc2cc(C(=O)c3cccs3)c(=O)oc2c1	none (no result: A549 tox, ATXN viability, Nrf2 inh)
NC(CO)c1csc(Nc2ccc(C(=O)c3ccccc3)cc2)n1 (centres undefined)	none (no result: A549 tox, Nrf2 inh)
COc1ccc(-c2c(C(=O)c3ccc(Br)cc3)[nH]c(N)c2C(=O)c2ccccc2)cc1OC	none (no result: TGFb SMAD3 inh, A549 tox, HepG2 tox, Nrf2 inh)
C[C@@H](O[C@H]1OCCN(Cc2n[nH]c(=O)[nH]2)[C@@H]1c1ccc(F)cc1)c1cc(C(F)(F)F)cc(C(F)(F)F)c1	ATXN2 expr inh inconclusive, ATXN viability 31.6µM (no result: TGFb SMAD3 inh, A549 tox, HepG2 tox, Nrf2 inh)
Cn1c(CSc2nc3ccc(Br)cc3[nH]2)nc2ccccc21	A549 tox inconclusive, Nrf2 inh 21µM
CCc1ccc(-c2nc(CN3CCCC(C(=O)N4CCN(c5cc(Cl)ccc5C)CC4)C3)c(C)o2)cc1 (centres undefined)	TGFb SMAD3 inh inconclusive, ATXN2 expr inh 20µM, A549 tox inconclusive, ATXN viability 16µM, Nrf2 inh inconclusive
CCN(CC)CCCNC(=O)CCCn1ncn2c(cc3occc32)c1=O	none (no result: TGFb SMAD3 inh, ATXN2 expr inh, ATXN viability)
COc1ccc(C2CC(c3ccc4ccccc4c3)=NN2C(=O)CNC2CCCCC2)cc1 (centres undefined)	TGFb SMAD3 inh inconclusive, HepG2 tox 13µM, Nrf2 inh inconclusive (no result: ATXN2 expr inh, ATXN viability)
CCc1ccc(C(=O)Nc2cc(CN3CCN(C)CC3)cc(C(F)(F)F)c2)cc1C#Cc1cnc2ccnn2c1	ATXN2 expr inh 24.3µM (no result: TGFb SMAD3 inh, A549 tox, HepG2 tox, ATXN viability, Nrf2 inh)
COc1ccc(NC(=O)CCNC(=O)c2ccco2)c(OC)c1	none
COc1ccc(-c2nc(NC(=O)c3c(C)noc3C)sc2C)cc1	Nrf2 inh inconclusive
COc1ccc(C)cc1NC(=O)c1ccc2c(c1)nnn2C1CCCC1	TGFb SMAD3 inh inconclusive, Nrf2 inh inconclusive
COc1cccc(CNC(=O)CN2CCC(c3nc4ccc(C)cc4[nH]3)CC2)c1	Nrf2 inh 16µM
COc1ccc(NS(=O)(=O)c2ccc(-c3coc(C)n3)cc2)cc1	Nrf2 inh 16µM
CC(C)(C)OC(=O)NCCCCCNC(=O)c1[nH]cnc1C(=O)N[C@@H](CCCCNC(=O)OC(C)(C)C)C(=O)OC(C)(C)C	TGFb SMAD3 inh inconclusive, ATXN2 expr inh inconclusive, ATXN viability inconclusive, Nrf2 inh 23.1µM
COc1ccc(CNC(=O)CN2CCN(c3ccccc3O)CC2)cc1OC	none
C[C@@H]1CN([C@H](C)CO)C(=O)c2cc(NS(=O)(=O)c3ccc(F)cc3)ccc2O[C@@H]1CN(C)Cc1ccc(Cl)c(Cl)c1	TGFb SMAD3 inh 11µM, ATXN2 expr inh inconclusive, A549 tox 15µM, ATXN viability inconclusive, Nrf2 inh 18µM
